# Measured values as given in PubChem BioAssay AID1063 (University of Pittsburgh Molecular Library Screening Center, 2008).
# The campaign covered roughly 200,000 compounds. About 18,000 (9%) were called active. Many of the other results were omitted from the sample, so actives are more common in it than they were. Values without a mark were called inactive. Cut-off read from the data, not from the text of the source: active = inhibition above about 50%; inactive = the rest.
# Test: Leishmania major promastigote growth inhibition, primary screen (AID 1063);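 note: promastigotes grown with compound for 44 hours at 28 °C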
# Conditions: Leishmania major promastigotes, resazurin fluorescence viability; at 10 µM; hits give high values
row,SMILES,inhibition
1,CNC(=O)c1ccsc1NC(=O)c1ccc(S(=O)(=O)N2CCOCC2)cc1,12.3%
2,COC(=O)CNC(=O)c1ccc(OC2CCN(C(=O)C3CC3)CC2)cc1,-6.39%
3,COc1ccc(OCCCON2C(=O)c3ccccc3C2=O)cc1,-2.83%
4,CCN(CC)CCOC(=O)c1ccc(NC(=O)CNC(=O)c2ccccc2)cc1,-0.48%
5,C/C(=N\NC(=S)NC(C)C)c1ccc(C(C)(C)C)cc1,15%
6,COc1ccc(-n2nc(C(=O)Nc3cc(OC)c(OC)c(OC)c3)c3ccccc3c2=O)c(OC)c1,0.87%
7,COc1ccc(NC(=O)N2CCCC(c3nc(-c4ccc(F)cc4)no3)C2)cc1 (configuration not stated),-5.76%
8,CCOc1ccccc1Nc1ccc(C(=O)O)cc1[N+](=O)[O-],-1.36%
9,CCO/C=C1\C(=O)N(c2ccc(OCC)cc2)C(=O)c2ccccc21,0.41%
10,COc1ccc(OC)c(C2C3=C(N=c4s/c(=C\c5cccc(O)c5)c(=O)n42)c2ccccc2CC3)c1 (configuration not stated),75.7% (active)
11,O=C(NC(=S)Nc1cccc(-c2ccc(CO)o2)c1)c1cccs1,-1.96%
12,Cc1ccc(C)c(S(=O)(=O)N2CCN(CC(=O)Nc3ccc([N+](=O)[O-])cc3)CC2)c1,26.5%
13,CCn1cnc2scc(-c3ccc(C)c(C)c3)c2c1=O,-4.16%
14,CCOC(=O)C1(Cc2ccccc2C(F)(F)F)CCN(C(=O)c2cc(C)n(C)n2)CC1,5.02%
15,COc1ccc(NS(=O)(=O)c2cc(NC(=O)C3CCCCC3)ccc2N2CCOCC2)cc1,16.6%
16,COc1cccc(NC(=O)CC2C(=O)NCCN2C(=S)Nc2ccc(F)cc2)c1 (configuration not stated),-2.74%
17,CC(=O)c1ccc(-c2nnc(CCC(=O)N(C)Cc3cnc4ccccn34)o2)s1,-0.67%
18,O=C1N(Cc2ccc3c(c2)OCO3)c2ccccc2C1(O)c1c[nH]c2ccccc12 (configuration not stated),88.9% (active)
19,N#Cc1ccc(-c2ccc(F)cc2)nc1Sc1ccccc1,-13%
20,CCC(C)N(C)C1CCN(C(=S)Nc2ccc(OC)cc2)CC1 (configuration not stated),34.2%
21,O=C(O)c1ccc(NC(=O)c2cn(-c3ccccc3)nc2-c2ccc(Cl)cc2)cc1,-2.74%
22,CC(C)C(NC(=O)c1ccc(Cl)cc1)C(=O)O (configuration not stated),27.4%
23,CC(OC(=O)c1ccccc1N1C(=O)C2C3CCC(C3)C2C1=O)C(=O)c1ccccc1 (configuration not stated),32%
24,Cc1ccccc1Nc1scc(-c2ccc(Br)cc2)[n+]1-c1ccccc1C,31%
25,O=C(COc1ccc(NC(=O)c2ccccc2[N+](=O)[O-])cc1)c1ccc(F)cc1,-3.68%

row,SMILES,inhibition
1,CCc1ccccc1N1C(=O)C2C3CC(=O)C(c4ccccc43)C2C1=O (configuration not stated),7.01%
2,CC(C)CN1CCNC(=O)C1CC(=O)N(C)CC1CCOCC1 (configuration not stated),9.06%
3,O=C(O)Cc1sc(-c2ccc(C(=O)O)cc2)nc1-c1ccccc1,-1.45%
4,O=[N+]([O-])c1cccc(S(=O)(=O)N2CCCCCC2)c1,36.7%
5,COc1ccc(NS(=O)(=O)c2cc(NC(=O)/C=C/c3cc(OC)c(OC)c(OC)c3)ccc2N2CCCCC2)cc1,61.7% (active)
6,O=S1(=O)CCC(NC(=S)SCc2ccccc2Br)C1 (configuration not stated),89.6% (active)
7,NC(N)=Nc1nc2ccc(Br)cc2c(=O)[nH]1,16.6%
8,O=C(/C=C/c1ccc(F)cc1)NC(=S)NNC(=O)c1cccnc1,53.4% (active)
9,O=C(NCc1cccs1)C1CCN(S(=O)(=O)c2ccc(Cl)cc2)CC1,-6.16%
10,O=C(N/N=C/c1ccc2c(c1)OCO2)C(=O)N1CCCC1,-3.67%
11,O=C(Nn1c(-c2ccccc2)nc2ccccc2c1=O)c1ccc([N+](=O)[O-])cc1,-4.12%
12,Cc1cc(C(=O)COc2ccccc2[N+](=O)[O-])c(C)n1-c1cccc(S(=O)(=O)N2CCOCC2)c1,98.9% (active)
13,COc1ccc(NC(=S)NCCNC(C)=O)cc1,-3.38%
14,O=C(CCl)N(Cc1cccc([N+](=O)[O-])c1)c1cccc(Cl)c1,101% (active)
15,COc1ccc(-c2nn3c(-c4ccccc4)nnc3s2)cc1OC,3.79%
16,O=C(CCN1C(=O)/C(=C/c2cccs2)SC1=S)NNC(=O)c1cccc(O)c1,-5.28%
17,CCN(CC)N=Nc1cccc(NC(C)=O)c1,-3.03%
18,CCc1cccc(OC2OC(CO)C(O)C(O)C2NC(C)=O)c1 (configuration not stated),-8.46%
19,O=C(CN1CCN(c2ccc(F)cc2)CC1)Nc1cccc(C(F)(F)F)c1,-7.62%
20,CS(=O)(=O)Nc1cccc(C2=NN(S(=O)(=O)c3ccccc3)C(c3cccs3)C2)c1 (configuration not stated),90.1% (active)
21,O=C(/C=C/c1ccco1)Nc1ccc(Oc2ccccc2)cc1,99.6% (active)
22,Cc1ccc(NC(=O)Cn2cccc2C2=NC(c3ccccc3)CO2)c(C)c1 (configuration not stated),77.4% (active)
23,COc1ccc(-n2c(O)c(C=NCC(c3ccco3)N3CCCC3)c3ccccc3c2=O)cc1OC (configuration not stated),2.68%
24,COc1cccc(CNCCc2c[nH]c3ccccc23)c1OCc1ccccc1F,101% (active)
25,Cc1cc(C(=O)CCl)c(C)n1CC1COc2ccccc2O1 (configuration not stated),101% (active)

row,SMILES,inhibition
1,O=c1[nH]oc(O)c1-c1ncc(C(F)(F)F)cc1Cl,-7.85%
2,Cc1ccc(NC(=O)C(=O)NCC2CCN(C(=O)c3cccc([N+](=O)[O-])c3)CC2)cc1,23%
3,COc1ccccc1/C=C/CN1CCC(CO)(Cc2ccccc2)CC1,32.1%
4,COCc1[nH]nc2c1C(C1C=CCCC1)C(C#N)=C(N)O2 (configuration not stated),45.2%
5,CCN(CCCNC(=O)CCn1c(=O)[nH]c2ccsc2c1=O)c1ccccc1,-5.73%
6,CC(NC(=O)c1cc(-c2ccccc2)on1)c1ccccc1 (configuration not stated),-7.18%
7,N#CC1=C(N)Oc2c(sc3ccccc23)C1c1ccco1 (configuration not stated),9.33%
8,CCOC(=O)C1=C(C)N=c2s/c(=C\C(=O)OC)c(=O)n2C1c1ccc(OC)cc1 (configuration not stated),18.8%
9,COc1ccc(OC)c(C(c2nnnn2C(C)(C)C)N2CCc3ccccc3C2)c1 (configuration not stated),88.9% (active)
10,CCC(C)c1ccc(NC(=S)NCc2ccccn2)cc1 (configuration not stated),-0.38%
11,CC(C)CCNC(=O)Cn1c(=O)oc2cc(S(=O)(=O)N3CC(C)CC(C)C3)ccc21 (configuration not stated),-10.9%
12,Cn1c(=N)n(CC(O)c2ccccc2)c2ccccc21 (configuration not stated),3.48%
13,Cc1ccc(S(=O)(=O)CCC(=O)OCc2ccccc2)cc1,-3.07%
14,COc1ccc(NC(=O)Nc2ccc3nc(C)c(C)nc3c2)cc1,6.7%
15,O=C(CSc1ccc([N+](=O)[O-])cn1)Nc1ccc(N2CCOCC2)c(Cl)c1,8.08%
16,CCOc1ccc(NC(=O)CN(C)CC(=O)NC(C)c2ccccc2)cc1OCC (configuration not stated),-1.35%
17,O=C1Oc2ccccc2C(=O)/C1=C/c1ccccc1O,7.18%
18,Cc1cccc(Nc2nc3c(S(=O)(=O)c4ccccc4)nnn3c3ccccc23)c1C,57.1% (active)
19,COc1ccc(OCC(=O)NNC(=O)c2cccc(C)c2)cc1,-6.27%
20,Cc1cc(C)nc(NNC2=CC(=O)CC(C)(C)C2)n1,-7.56%
21,Cc1sc(NC(=S)NC(=O)c2cccs2)nc1-c1ccc(CC(C)C)cc1,-14.6%
22,CC1CCCN(CC(O)COCc2ccccc2)C1 (configuration not stated),11%
23,C/C(CCc1ccccc1)=N\NC(=O)c1ccc(CN2CCOCC2)cc1,-3.42%
24,CN(CC(=O)NCCc1ccccc1)S(=O)(=O)c1cnc[nH]1,57.7% (active)
25,COc1cccc(NC(=O)CN2CCN(c3nc(-c4cccc(OC)c4)cs3)CC2)c1,9.93%

row,SMILES,inhibition
1,CC1=NN(Cc2ccccc2)C(=O)/C1=C/c1ccc(N(C)C)cc1,-0.65%
2,CCn1c(COc2c(C)cccc2C)nnc1SCc1nc2ccccc2c(=O)[nH]1,4.15%
3,Cc1ncoc1C(=O)NCCC(c1ccccc1)c1ccccc1,1.37%
4,Fc1cccc2ncnc(OCc3ccccc3)c12,-9.83%
5,COC(=O)c1sc2ncccc2c1OCc1ccc(Cl)cc1Cl,-2.34%
6,CCOC(=O)Cc1csc(SCC(=O)NC(C)C23CC4CC(CC(C4)C2)C3)n1 (configuration not stated),98.6% (active)
7,Cc1ccc(COc2ccc(/C=N/NC(=O)CN3CCCCC3)cc2)cc1,5.55%
8,CC(C)=CCN1CCN(Cc2ccc(Oc3ncccn3)cc2)CC1CCO (configuration not stated),-0.29%
9,Cc1ccnc2nc(C(=O)Nc3nnc(-c4ccccc4)o3)nn12,-14.4%
10,CCc1nnc(NC(=O)CCC(=O)O)s1,-2.47%
11,CCCCCCCNc1nc(Cl)nc(NCCO)n1,-8.89%
12,O=C(CSc1cccc[n+]1[O-])c1ccc(Cl)cc1,1.35%
13,COc1cccc(CC2(CO)CCCN(CC3=Cc4cc(OC)ccc4OC3)C2)c1 (configuration not stated),-1.53%
14,COc1ccc2[nH]c(=O)c(CNc3ccc(C)c(C)c3)cc2c1,98.6% (active)
15,COC(=O)Cc1ccc(Oc2ncc(C(F)(F)F)cc2Cl)cc1,-7.25%
16,O=S(=O)(c1cccc(C(F)(F)F)c1)N1CCN(c2cnccn2)CC1,-1.36%
17,COc1ccc(-c2ccc(CCC(=O)O)n2NC(=O)c2ccc(C(C)(C)C)cc2)cc1,-4.23%
18,O=C(CN1CCCCC1)Nc1ccccc1Cl,-0.98%
19,O=C(/C=C/c1ccc(Cl)c([N+](=O)[O-])c1)c1cccnc1,100% (active)
20,CC(C)=C1SC(N2CCN(c3cccc(C)c3)CC2)=NC1=O,1.42%
21,COc1ccc(/C=N/NC(=O)c2ccncc2)cc1CN1CCCc2ccccc21,63.4% (active)
22,CCCc1[nH]nc2c1C(c1c(C)nn(-c3ccccc3)c1Cl)C(C#N)=C(N)O2 (configuration not stated),8.77%
